An excerpt weighted towards active compounds, which were near 3.8% of everything screened.
Nrf2 block: Nrf2 pathway inhibition; A549 ARE-Fluc reporter, luciferase luminescence, 18-24 h; Potency, µM (highest dose often 46 µM), actives largely listed as inhibitors; hit rate 2.1% among 360,000; AID 504444; note: nearly all actives have a fitted effect of over 60% in size
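Concentration-response testing used A549 ARE_Fluc cells at 5000 cells/well. Following an 18-24 h compound incubation, viability was read by fluorescence (Ex 405/Em 525) and luciferase output by luminescence.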
ATXN viability: cell viability loss in ATXN counter-screen. S2 cells (HEK-293 line with an ATXN2-luciferase reporter) viability, CellTiter-Fluor protease fluorescence, 24 h. Potency, µM (highest dose often 56.7 µM), hits mostly cytotoxic. hit rate 0.49% among 400,000; note: nearly all actives have a fitted effect of over 40% in size
TGFb inhibitor: blocks TGF-b signaling | hit rate 1.2% among 410,000 | Potency, µM (titrated, usually from 46.1 µM), usual class: inhibitors | HepG2 CAGA-GFP TGF-b/SMAD3 reporter, GFP fluorescence, 18 h; TGF-beta stimulated, 500 pg/mL final | AID 588855; note: nearly all actives have a fitted effect of over 65% in size
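Using HEPG2 CAGA-GFP reporter cells at 1000 cells/well, we pinned test compounds, stimulated with recombinant TGF-beta (500 pg/mL final) and measured total well GFP after 18 h.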
A549 viability: kills or reduces viability of A549 cells in Nrf2 counter-screen; A549 ARE-Fluc cells, CellTiter-Fluor viability, 18-24 h; AID 504648; Potency, µM (titrated, usually from 46 µM), actives largely listed as inhibitors; hit rate 0.16% among 390,000
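A549 ARE_Fluc cells in 5% FBS OPTI-MEM were exposed to compounds in concentration-response for 18-24 h at 37 deg C. Viability was read by CellTiter-Fluor fluorescence (Ex 405/Em 525) after 30 min, before the luciferase read.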
HepG2 tox-1: HepG2 cytotoxicity, counter-screen for TGF-b inhibitors. HepG2 CAGA-GFP viability, ATP luminescence, 18 h. Potency, µM (highest dose often 46.1 µM), hits mostly cytotoxic. hit rate 0.76% among 410,000
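CellTiter-Glo luminescence gave cytotoxicity after 18 hours at 37 degrees C. The cells were HepG2 CAGA-GFP in 1% FBS DMEM, stimulated with 500 pg/mL TGF-beta after compound addition. %Activity was normalised to no-cell wells (complete cell-killing) and DMSO (no toxicity), and curves were fitted and classified.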
ATXN2 expr inh: inhibitors of ATXN2 expression. hit rate 0.72% among 360,000. HEK-293 ATXN2-luciferase reporter, luminescence, 24 h. Potency, µM (series often up to 57 µM), actives largely listed as inhibitors; note: nearly all actives have a fitted effect of over 55% in size
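ATXN2-luciferase reporter cells (luciferase flanked by upstream and downstream ATXN2 gene portions) were treated 24 h at 37 °C with compounds at up to 57 uM. SteadyGlo luminescence gave expression; GF-AFC fluorescence gave viability.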
TGFb CAGA inh: TGF-b pathway inhibition, cherry-pick retest | shares compounds with TGFb inhibitor | HepG2 CAGA-GFP TGF-b reporter, GFP fluorescence, 18 h; cells stimulated with TGF-beta, 500 pg/mL | Potency, µM (series often up to 46.1 µM), actives largely listed as inhibitors | hit rate 63% among 1,600; note: nearly all actives have a fitted effect of over 65% in size
HepG2 tox-2: HepG2 cytotoxicity, TGF-b inhibitor counterscreen | shares compounds with TGFb inhibitor | Potency, µM (highest dose often 46.1 µM), most hits filed as inhibitors | hit rate 27% among 1,600 | HepG2 CAGA-GFP viability, ATP luminescence, 18 h; cells stimulated with TGF-beta, 500 pg/mL; note: nearly all actives have a fitted effect of over 70% in size
TGFb CCL64 inh: orthogonal confirmation of TGF-b inhibitors in CCL64 cells | shares compounds with TGFb inhibitor | CCL64 CAGA-GFP reporter, TGF-b stimulated, GFP fluorescence, 18 h | Potency, µM (top dose mostly 46.1 µM), hits mostly inhibitors | hit rate 41% among 1,600 | AID 720536; note: nearly all actives have a fitted effect of over 65% in size
COP TGFb inh: validation of TGF-b inhibitors in HepG2 COP promoter reporter | hit rate 3% among 1,600 | shares compounds with TGFb inhibitor | Potency, µM (top dose mostly 46.1 µM), hits mostly inhibitors | HepG2 COP-GFP TGF-b reporter, GFP fluorescence, 18 h; cells stimulated by added recombinant TGF-beta; note: nearly all actives have a fitted effect of over 70% in size
Numbers stand for hits; - = inactive; ? = inconclusive; . = no result given. Calls come from the whole dose curve; as a rule, active = well fitted curve in the direction sought with a large enough effect; inconclusive = small, poorly fitted or top-dose-only effect, or another doubt; inactive = no such curve, though single readings can be large; an effect the other way counts as inactive or inconclusive.

SMILES	Nrf2 block	ATXN viability	TGFb inhibitor	A549 viability	HepG2 tox-1	ATXN2 expr inh	TGFb CAGA inh	HepG2 tox-2	TGFb CCL64 inh	COP TGFb inh
C=CCC[C@H](Cc1ccc(F)cc1)C(=O)OC[C@@H](Cc1c[nH]c2ccccc12)NC(=O)[C@H](CC=C)CC(=O)N(CCO)Cc1ccccc1	20.6µM	20µM	11.2µM	?	-	?	11.6µM	?	18.4µM	-
CC(C)c1ccc(S(=O)(=O)/N=C2\C=C(NS(=O)(=O)c3ccccc3)C(=O)c3ccccc32)cc1	?	?	?	-	-	-	.	.	.	.
COc1cc2c(=O)c(C(=O)c3ccc(C)c(C)c3)cn(Cc3ccccc3)c2cc1OC	-	?	-	-	-	-	.	.	.	.
O=C(NNC(=O)c1ccccc1C(F)(F)F)c1csc(N2CCOCC2)n1	-	-	-	-	-	-	.	.	.	.
CS(=O)(=O)c1ccc2nc(NC(=O)Nc3cccc(Cl)c3)sc2c1	?	?	2.2µM	?	-	-	16µM	?	?	-
C[C@]12c3[nH]c4ccc(Cl)cc4c3CCN1C(=O)[C@@H](CC(=O)NCC13CC4CC(CC(C4)C1)C3)C[C@@H]2C(=O)N1CCOCC1	?	?	10µM	-	-	?	20.6µM	?	?	-
COc1cc(Cl)ccc1OCc1cc(C(=O)N(C)Cc2cccc3cnccc23)no1	?	-	11µM	-	-	-	15µM	?	?	-
CC(=O)c1cccc(NC(=O)/C=C/c2ccc([N+](=O)[O-])s2)c1	?	.	7.1µM	?	-	?	4.1µM	12µM	2.1µM	-
N#C/C(=C/c1ccc(N2CCCC2)c([N+](=O)[O-])c1)c1nc2ccccc2[nH]1	-	.	-	-	-	.	.	.	.	.
O=C(CCNC(=O)c1ccc([N+](=O)[O-])cc1)Nc1ccc(S(=O)(=O)N2CCOCC2)cc1	?	?	-	-	-	-	.	.	.	.
COc1cc(OC)c2c(c1)C(=O)OC2c1cc(OC)c(OC)cc1C (stereo not given)	-	.	-	-	-	.	.	.	.	.
CC1(C)COC(c2cccc(C3=NC(C)(C)CO3)n2)=N1	-	-	-	-	-	-	.	.	.	.
Cc1cc(/C=N/n2cnnc2)c(C)n1-c1ccccc1	.	-	-	-	-	-	.	.	.	.
COc1ccc(/C=C2/CCCC(CN(C)C)C2=O)cc1 (stereo not given)	-	.	6.3µM	-	-	?	2.6µM	7.3µM	4.1µM	?
O=CNc1cc(-c2ccoc2)cn2c(-c3ccc(F)cc3)cnc12	.	-	10µM	.	-	-	?	-	?	-
CCS(=O)(=O)Nc1cc2c3c(c1)CCC(=O)N3CCC2	-	.	-	-	-	.	.	.	.	.
O=S(=O)(Nc1cccc2cccnc12)c1ccccc1	?	?	7.1µM	-	-	8.9µM	23µM	?	12µM	-
Cc1nonc1OCCNC(=O)C12CC3CC(CC(C3)C1)C2	-	-	-	-	-	-	.	.	.	.
Cc1ccc(NC(=O)Nc2nnc(-c3ccncc3)s2)cc1C	-	-	7.9µM	-	-	-	9.2µM	?	?	-
Cc1ccc(NC(=O)CSc2nnc3scc(-c4ccc(Cl)cc4)n23)cc1	-	-	-	-	-	-	.	.	.	.
O=C(CCc1ccc(S(=O)(=O)N2CCOCC2)cc1)Nc1ccc(F)cc1[N+](=O)[O-]	?	-	-	-	-	-	.	.	.	.
O=C(Nc1nc2ccc(F)cc2s1)C1CCN(S(=O)(=O)c2cc([N+](=O)[O-])ccc2Cl)CC1	-	-	11µM	-	-	?	9.2µM	?	9.2µM	-
COc1ccc(CNC(=O)/C=C/c2ccccc2[N+](=O)[O-])cc1	-	-	-	-	-	.	.	.	.	.
Cc1ccc(OCC(=O)N/N=C\c2cn(Cc3ccccc3)c3ccccc23)cc1C	-	-	11.2µM	-	-	-	5.17µM	5.17µM	-	-
CC(=O)Nc1cc(-c2ccccc2F)cn2c(-c3ccccc3)cnc12	.	?	-	.	-	-	.	.	.	.
SMILES	Nrf2 block	ATXN viability	TGFb inhibitor	A549 viability	HepG2 tox-1	ATXN2 expr inh	TGFb CAGA inh	HepG2 tox-2	TGFb CCL64 inh	COP TGFb inh
CC1=C(C(N)=O)C(c2cccs2)n2nc(-c3cccc(C)c3)nc2N1 (stereo not given)	-	-	-	-	-	-	.	.	.	.
CCn1nc([N+](=O)[O-])c(C(C#N)c2nc3cc(C(F)(F)F)ccc3s2)c(Cl)c1=O (stereo not given)	8.2µM	.	0.35µM	?	-	?	3.3µM	8.2µM	5.2µM	-
CC(=O)Nc1ncnc2c1c(-c1ccc(Cl)cc1)nn2C(C)(C)C	-	?	3.5µM	-	-	?	2.6µM	?	?	?
O=C(c1ccc(CSc2nc3ccncc3[nH]2)cc1)N1CCN(c2cccc(Cl)c2)CC1	20.6µM	?	7.94µM	-	-	?	16.4µM	?	?	-
CCCN(CCC)Cc1c(C(=O)N/N=C/C(C)=C\c2ccco2)nnn1-c1nonc1N	-	.	7.9µM	-	-	?	5.2µM	?	?	-
Oc1c(Cl)cc(CN2CCOCC2)c2cccnc12	?	?	2.5µM	?	-	.	?	?	?	-
CC(C)N1CCN(c2ccc(OCC3COC(Cn4cncn4)(c4ccc(Cl)cc4Cl)O3)cc2)CC1 (stereo not given)	-	?	-	-	-	-	.	.	.	.
CC1CN(c2nc3ccccc3nc2SCC(=O)Nc2cccc(C(F)(F)F)c2)CC(C)O1 (stereo not given)	?	?	15.8µM	?	-	?	23.1µM	?	?	-
CCCCc1nnc(NC(=O)CSCc2cc(=O)n3cc(C)sc3n2)s1	-	-	-	-	-	-	.	.	.	.
COc1ccccc1OCCn1c(C(C)O)nc2ccccc21 (stereo not given)	-	-	-	-	-	-	.	.	.	.
C=C(C1=CCN(S(=O)(=O)C(C)(C)C)[C@@H]1CCO)c1ccccc1	-	-	-	-	-	-	.	.	.	.

Screens from PubChem BioAssay.
